# According to PMC11062922 (Nature Chemical Biology, 2023):
# Read-outs that look alike come from different tables or passages of the source.
# Assays:
# AAK1 = tested on: AAK1; design: species or system human, MV4-11 + K-562 + COLO205 + SK-N-BE2 + OVCAR-8; settings: read-out: apparent Kd, n = 1
# CLK1 = tested on: CLK1; design: species or system human, MV4-11 + K-562 + COLO205 + SK-N-BE2 + OVCAR-8; settings: read-out: apparent Kd, n = 1
# CLK4 = tested on: CLK4; design: species or system human, MV4-11 + K-562 + COLO205 + SK-N-BE2 + OVCAR-8; settings: read-out: apparent Kd, n = 1
# GSK3A = tested on: GSK3A; design: species or system human, MV4-11 + K-562 + COLO205 + SK-N-BE2 + OVCAR-8; settings: read-out: apparent Kd, n = 1
# GSK3B = tested on: GSK3B; design: species or system human, MV4-11 + K-562 + COLO205 + SK-N-BE2 + OVCAR-8; settings: read-out: apparent Kd, n = 1
# MELK = tested on: MELK; design: species or system human, MV4-11 + K-562 + COLO205 + SK-N-BE2 + OVCAR-8; settings: read-out: apparent Kd; compound concentrations:100 nM and 1000 nM (sheet 'Samples'); n = 1
# PKN1 = tested on: PKN1; design: species or system human, MV4-11 + K-562 + COLO205 + SK-N-BE2 + OVCAR-8; settings: read-out: apparent Kd; compound concentrations:100 nM and 1000 nM (sheet 'Samples'); n = 1
# PKN3 = tested on: PKN3; design: species or system human, MV4-11 + K-562 + COLO205 + SK-N-BE2 + OVCAR-8; settings: read-out: apparent Kd; compound concentrations:100 nM and 1000 nM (sheet 'Samples'); n = 1
# Q6ZSR9 = Q6ZSR9 (human, UniProt Q6ZSR9); design: species or system MV4-11 + K-562 + COLO205 + SK-N-BE2 + OVCAR-8; settings: read-out: apparent Kd, n = 1
# Sequence of Q6ZSR9 (Q6ZSR9 whole entry, looked up): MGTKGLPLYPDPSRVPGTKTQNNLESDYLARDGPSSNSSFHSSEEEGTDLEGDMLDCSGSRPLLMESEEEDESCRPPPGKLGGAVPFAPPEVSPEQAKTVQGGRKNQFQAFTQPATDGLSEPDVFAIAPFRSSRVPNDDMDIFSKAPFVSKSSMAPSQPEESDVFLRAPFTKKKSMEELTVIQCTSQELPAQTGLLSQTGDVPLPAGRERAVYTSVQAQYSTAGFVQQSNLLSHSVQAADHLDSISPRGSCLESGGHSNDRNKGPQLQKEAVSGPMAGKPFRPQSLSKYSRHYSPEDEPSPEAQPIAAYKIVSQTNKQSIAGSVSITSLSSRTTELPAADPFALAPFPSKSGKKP
# CSNK2A1;CSNK2A3 = tested on: CSNK2A1;CSNK2A3; design: species or system human, MV4-11 + K-562 + COLO205 + SK-N-BE2 + OVCAR-8; settings: read-out: apparent Kd, compound concentrations: 100 nM and 1000 nM (sheet 'Samples'), n = 1
# CSNK2A2 = tested on: CSNK2A2; design: species or system human, MV4-11 + K-562 + COLO205 + SK-N-BE2 + OVCAR-8; settings: read-out: apparent Kd, compound concentrations: 100 nM and 1000 nM (sheet 'Samples'), n = 1
# GAK = tested on: GAK; design: species or system human, MV4-11 + K-562 + COLO205 + SK-N-BE2 + OVCAR-8; settings: read-out: apparent Kd; compound concentrations: 100 nM and 1000 nM (sheet 'Samples'), CATDS: 4.3278259075416499E-2; n = 1
# PRKAG1 = tested on: PRKAG1; design: species or system human, MV4-11 + K-562 + COLO205 + SK-N-BE2 + OVCAR-8; settings: read-out: apparent Kd; compound concentrations: 100 nM and 1000 nM (sheet 'Samples'), CATDS: 4.3402383935848998E-2; n = 1
# BMP2K = tested on: BMP2K; design: species or system human, MV4-11 + K-562 + COLO205 + SK-N-BE2 + OVCAR-8; settings: read-out: apparent Kd, compound concentrations: 100 nM and 1000 nM (sheet 'Samples'), n = 1
# FLT4 = tested on: FLT4; design: species or system human, MV4-11 + K-562 + COLO205 + SK-N-BE2 + OVCAR-8; settings: read-out: apparent Kd; compound concentrations:100 nM and 1000 nM (sheet 'Samples'); n = 1
# NUAK1 = tested on: NUAK1; design: species or system human, MV4-11 + K-562 + COLO205 + SK-N-BE2 + OVCAR-8; settings: read-out: apparent Kd; compound concentrations:100 nM and 1000 nM (sheet 'Samples'); n = 1
# PAK4 = tested on: PAK4; design: species or system human, MV4-11 + K-562 + COLO205 + SK-N-BE2 + OVCAR-8; settings: read-out: apparent Kd; compound concentrations:100 nM and 1000 nM (sheet 'Samples'); n = 1
# SIK2 = tested on: SIK2; design: species or system human, MV4-11 + K-562 + COLO205 + SK-N-BE2 + OVCAR-8; settings: read-out: apparent Kd; compound concentrations:100 nM and 1000 nM (sheet 'Samples'); n = 1
# [1] = compound concentrations:100 nM and 1000 nM (sheet 'Samples')
structure (smiles),measurement,setting,value
CCn1c(-c2nonc2N)nc2cncc(Br)c21 [SB-738004],potency estimated from few doses,AAK1; [1],517 nM
same,potency estimated from few doses,CLK1; [1],1420 nM
same,potency estimated from few doses,CLK4; [1],505 nM
same,potency estimated from few doses,GSK3A; [1],445 nM
same,potency estimated from few doses,GSK3B; [1],724 nM
same,potency estimated from few doses,MELK,1660 nM
same,potency estimated from few doses,PKN1,553 nM
same,potency estimated from few doses,PKN3,1320 nM
same,potency estimated from few doses,Q6ZSR9; [1],369 nM
Cl.Cl.NC[C@H](CC1CCCCC1)NC(=O)c1ccc(-c2ccnc3[nH]ccc23)s1.NC[C@H](CC1CCCCC1)NC(=O)c1ccc(-c2ccnc3[nH]ccc23)s1 [GSK1581428A],potency estimated from few doses,AAK1; [1],54.5 nM
same,potency estimated from few doses,PKN1,538 nM
same,potency estimated from few doses,Q6ZSR9; [1],62.7 nM
O=C1N=C(NCc2ccccc2Br)S/C1=C\c1ccc2ncccc2c1 [RO4506918-000],potency estimated from few doses,"AAK1; compound concentrations: 100 nM and 1000 nM (sheet 'Samples'), CATDS: 8.9232255617264805E-2",910 nM
same,potency estimated from few doses,"CLK1; compound concentrations: 100 nM and 1000 nM (sheet 'Samples'), CATDS: 0.17031966096866",202 nM
same,potency estimated from few doses,"CLK4; compound concentrations: 100 nM and 1000 nM (sheet 'Samples'), CATDS: 0.31130162986837101",76.5 nM
same,potency estimated from few doses,CSNK2A1;CSNK2A3; CATDS: 0.124108593087182,383 nM
same,potency estimated from few doses,CSNK2A2; CATDS: 0.192604305943326,162 nM
same,potency estimated from few doses,"Q6ZSR9; compound concentrations: 100 nM and 1000 nM (sheet 'Samples'), CATDS: 9.2903146742856602E-2",804 nM
CCC(CC)(CC)n1cnc2c(N)ncnc21 [SKF-97620],potency estimated from few doses,"AAK1; compound concentrations: 100 nM and 1000 nM (sheet 'Samples'), CATDS: 2.5595683701841399E-2",1620 nM
same,potency estimated from few doses,"CLK1; compound concentrations: 100 nM and 1000 nM (sheet 'Samples'), CATDS: 2.7794407506576899E-2",1260 nM
same,potency estimated from few doses,"CLK4; compound concentrations: 100 nM and 1000 nM (sheet 'Samples'), CATDS: 2.9101207913204901E-2",1100 nM
Nc1nc(-c2ccc3c(N)n[nH]c3c2)cc(N2CCCC(NC(=O)c3ccccc3)C2)n1 (stereo not drawn) [GSK2286775B],potency estimated from few doses,AAK1; [1],826 nM
same,potency estimated from few doses,Q6ZSR9; [1],821 nM
O=C1N=C(N[C@H](CO)c2ccccc2)S/C1=C\c1ccc2ncccc2c1 [RO4554339-000],potency estimated from few doses,"AAK1; compound concentrations: 100 nM and 1000 nM (sheet 'Samples'), CATDS: 0.10816447707824001",735 nM
same,potency estimated from few doses,CSNK2A1;CSNK2A3; CATDS: 0.26590884807239001,111 nM
same,potency estimated from few doses,CSNK2A2; CATDS: 0.32699476113935999,80.2 nM
same,potency estimated from few doses,"Q6ZSR9; compound concentrations: 100 nM and 1000 nM (sheet 'Samples'), CATDS: 9.0735809704368106E-2",1320 nM
Cn1cc(C2=C(c3ccc(OC[C@@H](O)CO)cc3)C(=O)NC2=O)c2ccccc21 [RO3208546-000],potency estimated from few doses,"AAK1; compound concentrations: 100 nM and 1000 nM (sheet 'Samples'), CATDS: 3.6946772477140302E-2",1320 nM
same,potency estimated from few doses,"CLK1; compound concentrations: 100 nM and 1000 nM (sheet 'Samples'), CATDS: 3.5256752059163503E-2",1510 nM
same,potency estimated from few doses,GAK,885 nM
same,potency estimated from few doses,"GSK3A; compound concentrations: 100 nM and 1000 nM (sheet 'Samples'), CATDS: 5.7986352312034098E-2",489 nM
same,potency estimated from few doses,"GSK3B; compound concentrations: 100 nM and 1000 nM (sheet 'Samples'), CATDS: 4.5953894166210499E-2",774 nM
same,potency estimated from few doses,PRKAG1,879 nM
same,potency estimated from few doses,"Q6ZSR9; compound concentrations: 100 nM and 1000 nM (sheet 'Samples'), CATDS: 3.3781584093652402E-2",1720 nM
NS(=O)(=O)c1ccc(N/N=C2\C(=O)Nc3ccc4ncccc4c32)cc1 [GW305178X],potency estimated from few doses,"AAK1; compound concentrations: 100 nM and 1000 nM (sheet 'Samples'), CATDS: 4.5052292202984998E-2",1340 nM
same,potency estimated from few doses,BMP2K; CATDS: 4.3500032535549099E-2,1510 nM
same,potency estimated from few doses,CSNK2A1;CSNK2A3; CATDS: 3.8490357435000497E-2,2360 nM
same,potency estimated from few doses,CSNK2A2; CATDS: 4.2211322900730999E-2,1670 nM
same,potency estimated from few doses,"Q6ZSR9; compound concentrations: 100 nM and 1000 nM (sheet 'Samples'), CATDS: 4.4355829104281E-2",1410 nM
Cl.Nc1nc(-c2ccc3c(c2)C(=Cc2cc(Br)c(O)c(Br)c2)C(=O)N3)cs1 [GW407323A],potency estimated from few doses,"AAK1; compound concentrations: 100 nM and 1000 nM (sheet 'Samples'), CATDS: 6.1735676660854701E-2",169 nM
same,potency estimated from few doses,BMP2K; CATDS: 9.5342393431140995E-2,73.6 nM
same,potency estimated from few doses,"CLK1; compound concentrations: 100 nM and 1000 nM (sheet 'Samples'), CATDS: 4.62979117088285E-2",333 nM
same,potency estimated from few doses,"CLK4; compound concentrations: 100 nM and 1000 nM (sheet 'Samples'), CATDS: 8.6707828980110799E-2",87 nM
same,potency estimated from few doses,CSNK2A1;CSNK2A3; CATDS: 5.7367661207528599E-2,199 nM
same,potency estimated from few doses,CSNK2A2; CATDS: 4.5506088174881797E-2,349 nM
same,potency estimated from few doses,"Q6ZSR9; compound concentrations: 100 nM and 1000 nM (sheet 'Samples'), CATDS: 5.6700337610390401E-2",204 nM
Cn1cc(C2=C(c3c(S(C)=O)n(C)c4ccccc34)C(=O)NC2=O)c2ccccc21 (stereo not drawn) [RO0317379-000],potency estimated from few doses,"AAK1; compound concentrations: 100 nM and 1000 nM (sheet 'Samples'), CATDS: 0.257155893587458",217 nM
same,potency estimated from few doses,BMP2K; CATDS: 0.121414398934197,1050 nM
same,potency estimated from few doses,"Q6ZSR9; compound concentrations: 100 nM and 1000 nM (sheet 'Samples'), CATDS: 0.33733581248504402",142 nM
O=C(Nc1n[nH]c2nc(-c3ccccc3O)ccc12)C1CC1 [SB-711880],potency estimated from few doses,AAK1; [1],713 nM
same,potency estimated from few doses,CLK4; [1],1230 nM
same,potency estimated from few doses,FLT4,1790 nM
same,potency estimated from few doses,MELK,2380 nM
same,potency estimated from few doses,NUAK1,1850 nM
same,potency estimated from few doses,PAK4,357 nM
same,potency estimated from few doses,Q6ZSR9; [1],537 nM
same,potency estimated from few doses,SIK2,547 nM
